From PubChem BioAssay (NCI) come the findings set out here.

About 83,000 compounds went through this panel and 20% of them were active in at least one assay; those are over-represented in the sample as a whole.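 Assay: single dose, 48 h. Readout: percent growth (0 = no net growth; negative = cell death). Active: <10.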 Values without a mark were called inactive. Active and inactive are the calls of the source.

What all share (assay): NCI-60 one-dose screen, 48 h (100 = growth as untreated, 0 = no growth, -100 = all killed)
Holding throughout (settings): 10 µM unless noted

Assay [1] deals with HCT-15 colon.
Assay [2] relates to HT29 colon.
The subject of assay [3] is SNB-75 CNS.
Assay [4] deals with SNB-19 CNS.
Assay [5] deals with U251 CNS.
The subject of assay [6] is PC-3 prostate.
Assay [7] deals with SK-MEL-5 melanoma.
In assay [8] the test system is UACC-62 melanoma.
Assay [9] concerns LOX IMVI melanoma.
Assay [10] relates to SK-MEL-28 melanoma.

In the case of `O=C(CCCCCCC(=O)Nc1ccc(N(CCCl)CCCl)cc1)NO`, the growth in assay [1] is 72%; in [2] it was 30.5%; in [3], 6.28% (active); in assay [4], 45%; in assay [5], 17.9%; in assay [6], 54.6%. Also, the growth is -56.6% (active) in [7], 14.5% in assay [8], -19.9% (active) in assay [9] and 35.3% in assay [10].

Consider `COC(=O)[C@@H](C)C[C@H](Cc1ccccc1)NC(=O)c1csc([C@@H](C[C@H](C(C)C)N(C)C(=O)[C@@H](NC(=O)[C@H]2CCCCN2C)C2CCCCC2)OC(C)=O)n1`, for which the growth was 10.8% in [1]; -0.416% (active) in assay [2]; 5.81% (active) in assay [3]; 64.5% in assay [4]; -19.4% (active) in assay [5]; 5.7% (active) in [6]. Besides, the growth in [7] is -56.2% (active); in assay [8], 36.3%; in [9] it was 12.5%; in assay [10], 38%.

Take `CCCCCCCCCCCCCC[P+](CCCCCC)(CCCCCC)CCCCCC`: the growth in assay [1] is 7.54% (active); in assay [2], -58.2% (active); in assay [3] it was -31.4% (active); in assay [4], 8.99% (active); in assay [5], -68.4% (active); in assay [6] it was -78.1% (active). The growth in assay [7] is -100% (active); in assay [8], -28.1% (active); in assay [9], -68.5% (active); in assay [10] it was -97.8% (active).

As to `CC1CN1CCCCN1CC1C` (stereo not given), the growth in assay [1] was 103%; in assay [2], 87%; in assay [3] it was 81.1%; in assay [4], 109%; in assay [5], 104%; in [6], 95%. Besides, the growth was 107% in assay [7], 113% in [8], 101% in assay [9] and 100% in [10].

Turning to `CCOC(=O)[C@@H](C)C[C@H](Cc1ccccc1)NC(=O)c1csc([C@@H](C[C@H](C(C)C)N(C)C(=O)[C@@H](NC(=O)[C@H]2C[C@H](O)CCN2C)C(C)C)OC(C)=O)n1`, the growth in assay [1] is 9.76% (active); in assay [2], 0.338% (active); in [3] it was 10.6%; in assay [4] it was 21.8%; in assay [5] it was 10.1%; in [6] it was 24.5%. Moreover, the growth is -4.08% (active) in [7], 38.4% in assay [8], 18.2% in assay [9] and 51.1% in assay [10].

Take `CC(=O)OCc1cc[c]([Hg][Cl])o1`: the growth is 5.8% (active) in assay [1]; 46% in [2]; 42.7% in assay [3]; 45.2% in assay [4]; 7.54% (active) in [5]; 43.8% in assay [6]. Also, the growth in [7] is 42.6%; in [8], 47.8%; in [9], -50.5% (active); in [10] it was 12.3%.

`C=CC[PH+](c1ccccc1)c1ccccc1.C=CC[PH+](c1ccccc1)c1ccccc1.[Cl][Pt][Cl]`: the growth was 31.4% in assay [1]; 41.1% in assay [2]; 66.2% in assay [3]; 70.5% in assay [4]; 37.5% in assay [5]; 54.4% in [6]. For the same compound, the growth is 85.8% in assay [7], 52.9% in assay [8], -6.81% (active) in [9] and 28.4% in assay [10].

Take `CC1=C2[C@@H](CC1)[C@]1(C)O[C@@](C(C)C)(C[C@H]1O)[C@H]2OC(=O)C1CC1c1ccccc1` (stereo not given in full): the growth was 89.8% in [1]; 103% in assay [2]; 88% in [3]; 102% in [4]; 84.3% in assay [5]; 56.9% in assay [6]. In addition, the growth in assay [7] is 85.4%; in [8], 75.6%; in assay [9], 93.3%; in assay [10] it was 105%.

As for `O=C(Nc1ccc(Cl)cc1)Nc1nccs1`, the growth in assay [1] is 33%; in assay [2], 10.7%; in [3] it was 1.2% (active); in assay [4], 64.9%; in [5], 22.3%; in assay [6] it was 13.3%. In addition, the growth in assay [7] was 31.2%; in assay [8], 50.3%; in assay [9], 46.3%; in [10], 50.5%.

As to `COC(=O)[C@H](Cc1ccccc1)NC(=O)c1csc([C@@H](C[C@H](C(C)C)N(C)C(=O)[C@@H](NC(=O)[C@H]2CCCN2C)C2CC2)OC(C)=O)n1`, the growth was 18.7% in assay [1]; 8.98% (active) in [2]; 39.2% in assay [3]; 59.5% in [4]; 13.3% in assay [5]; 13.2% in assay [6]. For the same compound, the growth in assay [7] was 29.4%; in assay [8] it was 38.2%; in assay [9], 16.8%; in assay [10] it was 51.4%.

`CC12CCC3C(CCC4=CC(=O)CCC43CF)C1CCC2=O` (stereo not given): the growth was 106% in [1]; 116% in assay [2]; 90.1% in assay [3]; 109% in assay [4]; 111% in [5]; 97.4% in assay [6]. For the same compound, the growth was 109% in assay [7], 115% in [8], 96.6% in [9] and 117% in assay [10].

For the compound `COc1cc(/C=C/[N+](=O)[O-])c([N+](=O)[O-])cc1OC`, the growth is -45.2% (active) in assay [1]; -66% (active) in assay [2]; 55.3% in assay [3]; 96.3% in [4]; 15.7% in [5]; 51.5% in assay [6]. For the same compound, the growth in assay [7] is 56.2%; in [8] it was -7.94% (active); in assay [9], -68.1% (active); in [10], 38.4%.

For the compound `COC(=O)[C@@H](C)C[C@H](Cc1ccccc1)NC(=O)c1nc([C@@H](C[C@H](C(C)C)N(C)C(=O)[C@@H](NC(=O)[C@H]2CC(=O)CCN2C)C(C)C)OC(C)=O)sc1C(C)C`, the growth in [1] is 8.84% (active); in assay [2], -9.41% (active); in assay [3], 15.7%; in assay [4] it was 21.2%; in assay [5], 12.1%; in assay [6] it was 24.3%. The growth in assay [7] was -14.3% (active); in [8], 36.4%; in [9], 14.7%; in assay [10] it was 51.8%.

As to `CC1[C@H](C)OC(=O)CC(O)CC(O)CC(O)CCC(O)C(O)C[C@]2(O)CC(O)C(C(=O)O)C(CC(OC3O[C@H](C)[C@@H](O)[C@H](N)[C@@H]3O)/C=C/C=C/C=C/C=C/CC/C=C/C=C/[C@H](C)[C@H]1O)O2` (stereo not given in full), the growth in assay [1] is 109%; in [2] it was 107%; in assay [3], 103%; in assay [4], 109%; in assay [5], 92.4%; in assay [6] it was 98.7%. Besides, the growth in [7] was 97.2%; in assay [8] it was 109%; in assay [9], 89.7%; in assay [10], 110%.

For the compound `Cc1cc(C)cc(Nc2nc3c(s2)CC[C@@]2(C)C3=CC[C@@H]3[C@@H]2CC[C@]2(C)C(=O)CC[C@@H]32)c1`, the growth in assay [1] was 19.1%; in assay [2], 12.3%; in assay [3], 70.5%; in assay [4], 60.1%; in [5], 46.6%; in assay [6], 33.1%. Besides, the growth in assay [7] is 91.6%; in [8] it was 52.9%; in assay [9], 4.43% (active); in assay [10], 59.1%.

For `CC(C)(N)Cc1ccccc1`, the growth in assay [1] is 105%; in assay [2] it was 97.2%; in assay [3] it was 103%; in assay [4], 108%; in assay [5], 105%; in [6] it was 88.9%. Besides, the growth in assay [7] is 116%; in assay [8], 107%; in assay [9], 103%; in [10], 116%.

Take `COc1ccc(C(O)(C(=O)O)c2ccc(OC)cc2)cc1`: the growth is 95.7% in assay [1]; 81.4% in [2]; 101% in [3]; 96.9% in assay [4]; 93.9% in [5]; 77.8% in [6]. Also, the growth in [7] was 93.6%; in [8] it was 85.7%; in [9], 93.6%; in [10], 103%.

On to `CN(C)C1C(=O)C(C(N)=O)=C(O)C2(O)C(=O)C3=C(O)c4c(O)cccc4C(C)(O)C3CC12.[Cl][Sb]([Cl])[Cl]` (stereo not given), for which the growth in [1] was 26.7%; in assay [2] it was 38.5%; in assay [3], 40.5%; in assay [4] it was 36.6%; in assay [5], 10.8%; in [6] it was 15.9%. The growth in assay [7] was 15.6%; in [8] it was 26.4%; in [9] it was 25.8%; in assay [10], 47%.

`COC(=O)[C@@H](C)C[C@H](Cc1ccccc1)NC(=O)c1nc([C@@H](C[C@H](C(C)C)N(C)C(=O)[C@@H](NC(=O)[C@H]2C[C@H](O)CCN2C)C(C)C)OC(C)=O)sc1C(C)C`: the growth in assay [1] was 2.8% (active); in assay [2], -15.3% (active); in assay [3], -9.05% (active); in [4], 16.5%; in assay [5], 7.85% (active); in [6] it was 21.5%. Moreover, the growth in [7] was -24% (active); in [8] it was 31.3%; in [9], 8.19% (active); in assay [10], 44.8%.

For the compound `COC(=O)[C@@]1(O)C[C@H]2O[C@]1(C)n1c3ccccc3c3c4c(c5c6ccccc6n2c5c31)C(=O)NC4`, the growth in assay [1] was -29.3% (active); in assay [2], -24.6% (active); in [3] it was -97.1% (active); in assay [4], -27.9% (active); in [5], -67.1% (active); in assay [6], -50.3% (active). Also, the growth in [7] is -89.4% (active); in assay [8] it was -47.4% (active); in assay [9], -69.2% (active); in assay [10] it was -58.9% (active).

For the compound `C[C@@]12CC[C@@H](O)C[C@@H]1CC[C@H]1[C@H]2CC[C@@]2(C)[C@H](c3ccc(=O)oc3)CC[C@@]12O`, the growth in [1] was -79.7% (active); in assay [2] it was -67.5% (active); in assay [3], -85% (active); in assay [4] it was -99.8% (active); in assay [5], -81.3% (active); in assay [6], -22.5% (active). Besides, the growth in [7] is -68.6% (active); in assay [8], -71% (active); in assay [9] it was -74.9% (active); in assay [10] it was -43% (active).

With `CNC12C3C4C1C1C2C3C41C(=O)N[C@H](C(=O)N(C)[C@H](C[C@@H](OC(C)=O)c1nc(C(=O)N[C@@H](Cc2ccccc2)C[C@H](C)C(=O)OC)cs1)C(C)C)C1CC1` (stereo not given in full), the growth in assay [1] is 11.4%; in [2], -12.6% (active); in assay [3], 26.9%; in [4], 33.4%; in assay [5], 10.1%; in assay [6], 16.9%. Further, the growth was -54.4% (active) in assay [7], 13.9% in [8], 0.284% (active) in [9] and 62.3% in assay [10].
